# Many of the other results were omitted from the sample, so the strongest signals are more common in it than they were.
# Experiments:
# Experiment in all cases: glycan array binding signal (z-score within array); higher = stronger binding
# Gal6S(b1-4)Glc = settings: glycan notation: IUPAC condensed, linker removed
# How it was run: (§1)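 Arrays were curated from the Consortium for Functional Glycomics database, 3228 in total, and kept only where the protein sequence was available. Binding is expressed as a within-array Z-score. This score was averaged across arrays of the same protein sequence at different concentrations or buffers and across linkers, and negative values can be read as non-binding.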
# GalNAc(b1-6)GalNAc = settings: glycan notation: IUPAC condensed, linker removed; mutation: R125K
# How it was run: as §1
# Glc(a1-4)Glc = settings: glycan notation: IUPAC condensed, linker removed
# How it was run: as §1
# GalNAc(a1-3)Gal = settings: glycan notation: IUPAC condensed, linker removed
# How it was run: as §1
# GalNAc(a1-3)GalNAc = settings: glycan notation: IUPAC condensed, linker removed
# How it was run: as §1
# GalNAc(b1-3)GalNAc = settings: glycan notation: IUPAC condensed, linker removed
# How it was run: as §1
# [1] = test system: GalNAc(b1-3)Gal(a1-4)Gal(b1-4)GlcNAc; settings: glycan notation: IUPAC condensed, linker removed
# How it was run: as §1
# [2] = test system: GalNAc(b1-4)GlcNAc(b1-2)Man(a1-3)[GalNAc(b1-4)GlcNAc(b1-2)Man(a1-6)]Man(b1-4)GlcNAc(b1-4)GlcNAc; settings: glycan notation: IUPAC condensed, linker removed
# How it was run: as §1
# [3] = test system: Glc(a1-4)Glc(a1-4)Glc(a1-4)Glc; settings: glycan notation: IUPAC condensed, linker removed
# How it was run: as §1
# [4] = test system: Glc(a1-6)Glc(a1-6)Glc(a1-6)Glc; settings: glycan notation: IUPAC condensed, linker removed
# How it was run: as §1
# wLAT-1A (Homo sapiens), Q01650, sequence (Q01650 whole entry): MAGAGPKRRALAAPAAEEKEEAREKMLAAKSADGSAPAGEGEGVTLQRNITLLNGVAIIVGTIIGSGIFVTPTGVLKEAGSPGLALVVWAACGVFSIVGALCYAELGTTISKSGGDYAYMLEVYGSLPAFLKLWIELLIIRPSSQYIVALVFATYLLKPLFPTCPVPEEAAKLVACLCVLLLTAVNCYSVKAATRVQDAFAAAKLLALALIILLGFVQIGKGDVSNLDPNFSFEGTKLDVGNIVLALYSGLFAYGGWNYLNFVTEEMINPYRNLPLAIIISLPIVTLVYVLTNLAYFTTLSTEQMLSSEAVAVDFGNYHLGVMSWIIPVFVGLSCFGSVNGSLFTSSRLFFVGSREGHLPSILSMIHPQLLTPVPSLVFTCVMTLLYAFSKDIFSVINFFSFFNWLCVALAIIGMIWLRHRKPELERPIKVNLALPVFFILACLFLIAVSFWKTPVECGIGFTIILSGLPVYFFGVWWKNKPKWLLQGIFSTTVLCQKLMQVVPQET
# PILRb (Mus musculus), Q2YSF2, sequence (Q2YSF2 entry or part of it): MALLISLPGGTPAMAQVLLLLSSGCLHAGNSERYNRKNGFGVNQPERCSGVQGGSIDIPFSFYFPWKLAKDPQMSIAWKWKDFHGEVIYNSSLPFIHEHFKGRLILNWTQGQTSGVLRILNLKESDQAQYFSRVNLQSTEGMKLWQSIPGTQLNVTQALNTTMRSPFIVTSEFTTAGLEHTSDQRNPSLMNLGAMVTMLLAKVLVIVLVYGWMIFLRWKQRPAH
# CHI3L1 (Homo sapiens), P36222, sequence (P36222 whole entry): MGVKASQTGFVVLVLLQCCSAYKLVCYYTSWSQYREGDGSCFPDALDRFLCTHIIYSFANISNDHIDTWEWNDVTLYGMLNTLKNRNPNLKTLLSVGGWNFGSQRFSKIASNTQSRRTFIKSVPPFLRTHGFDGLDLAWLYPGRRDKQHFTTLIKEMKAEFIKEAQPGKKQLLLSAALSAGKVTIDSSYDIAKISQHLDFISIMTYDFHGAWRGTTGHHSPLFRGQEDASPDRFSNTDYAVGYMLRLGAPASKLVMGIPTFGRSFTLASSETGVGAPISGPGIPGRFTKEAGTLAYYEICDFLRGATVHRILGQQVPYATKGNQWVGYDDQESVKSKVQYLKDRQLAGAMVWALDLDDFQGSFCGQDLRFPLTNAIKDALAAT
# 6RG (Lolium perenne), B9U140, sequence (B9U140 entry or part of it): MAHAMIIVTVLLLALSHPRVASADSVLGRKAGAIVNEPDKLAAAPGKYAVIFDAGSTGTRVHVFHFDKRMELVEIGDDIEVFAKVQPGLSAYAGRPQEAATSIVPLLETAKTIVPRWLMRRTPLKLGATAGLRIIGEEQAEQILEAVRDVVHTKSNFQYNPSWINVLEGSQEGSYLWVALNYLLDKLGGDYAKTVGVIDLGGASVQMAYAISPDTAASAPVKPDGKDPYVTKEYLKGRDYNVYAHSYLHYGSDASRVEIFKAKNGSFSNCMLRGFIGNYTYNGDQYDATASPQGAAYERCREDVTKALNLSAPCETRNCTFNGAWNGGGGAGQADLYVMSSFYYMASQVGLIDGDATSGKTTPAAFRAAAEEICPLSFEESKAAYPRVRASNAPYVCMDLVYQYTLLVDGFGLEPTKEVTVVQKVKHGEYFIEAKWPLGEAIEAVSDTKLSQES
# Avaren (Actinomycete K97), sequence (chain, as listed by the source): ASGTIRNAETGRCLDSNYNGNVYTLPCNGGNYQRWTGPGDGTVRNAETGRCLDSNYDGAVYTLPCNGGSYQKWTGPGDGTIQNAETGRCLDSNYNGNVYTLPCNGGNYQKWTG
# C3b (Homo sapiens), P01024, sequence (P01024 23-667): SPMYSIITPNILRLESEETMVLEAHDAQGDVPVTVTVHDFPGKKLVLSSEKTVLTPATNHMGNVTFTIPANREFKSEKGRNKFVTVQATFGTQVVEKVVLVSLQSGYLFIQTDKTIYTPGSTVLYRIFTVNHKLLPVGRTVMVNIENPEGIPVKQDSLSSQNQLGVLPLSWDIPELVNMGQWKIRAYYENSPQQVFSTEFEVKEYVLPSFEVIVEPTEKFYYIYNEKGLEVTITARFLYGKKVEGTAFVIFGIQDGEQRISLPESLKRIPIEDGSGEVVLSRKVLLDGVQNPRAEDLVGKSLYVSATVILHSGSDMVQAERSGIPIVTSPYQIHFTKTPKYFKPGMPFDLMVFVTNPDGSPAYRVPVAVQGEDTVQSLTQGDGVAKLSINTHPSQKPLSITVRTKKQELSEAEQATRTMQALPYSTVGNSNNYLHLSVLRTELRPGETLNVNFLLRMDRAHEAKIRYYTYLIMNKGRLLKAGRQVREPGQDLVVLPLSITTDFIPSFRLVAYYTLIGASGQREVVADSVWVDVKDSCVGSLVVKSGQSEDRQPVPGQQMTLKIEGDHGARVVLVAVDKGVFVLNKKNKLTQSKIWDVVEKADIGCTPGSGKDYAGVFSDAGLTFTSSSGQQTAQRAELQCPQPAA
# Aggrecan (Rattus norvegicus), NP_071526, sequence (chain, as listed by the source): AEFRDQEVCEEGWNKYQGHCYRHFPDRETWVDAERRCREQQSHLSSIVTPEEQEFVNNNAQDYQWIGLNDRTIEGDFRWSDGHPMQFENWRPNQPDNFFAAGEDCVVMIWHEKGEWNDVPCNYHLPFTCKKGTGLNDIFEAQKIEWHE
substance,measurement,setting,value
"Siglec-8 (Homo sapiens), Q9NYZ4",glycan array binding signal (z-score),Gal6S(b1-4)Glc; mutation: R125K,0.06
same,glycan array binding signal (z-score),GalNAc(b1-6)GalNAc,-0.055
"C3b (Homo sapiens), P01024",glycan array binding signal (z-score),Glc(a1-4)Glc,-0.67
"6RG (Lolium perenne), B9U140",glycan array binding signal (z-score),Gal6S(b1-4)Glc,0.084
same,glycan array binding signal (z-score),GalNAc(a1-3)Gal,-0.395
"wLAT-1A (Homo sapiens), Q01650",glycan array binding signal (z-score),GalNAc(a1-3)GalNAc,6.65
same,glycan array binding signal (z-score),GalNAc(a1-3)Gal,3.46
same,glycan array binding signal (z-score),GalNAc(b1-3)GalNAc,1.87
"PILRb (Mus musculus), Q2YSF2",glycan array binding signal (z-score),[1],-0.074
same,glycan array binding signal (z-score),GalNAc(b1-3)GalNAc,0.288
"Aggrecan (Rattus norvegicus), NP_071526",glycan array binding signal (z-score),[2],0.017
"CHI3L1 (Homo sapiens), P36222",glycan array binding signal (z-score),[3],0.48
same,glycan array binding signal (z-score),[4],1.01
"HARE (Homo sapiens), Q8WWQ8",glycan array binding signal (z-score),Gal6S(b1-4)Glc,0.81
Avaren (Actinomycete K97),glycan array binding signal (z-score),[4],-0.14
MpAFP RI GFP (Marinomonas primoryensis),glycan array binding signal (z-score),GalNAc(a1-3)GalNAc,-0.566
